B1: partially deoxy duplex (substrate b) (mixed)
RNA 1: GCUCGCGAUGCUAGAGGGCUCUGC
RNA 2: GCAGAGCCCCCCAGCAUCGCGAGC
modifications: 2'-deoxy at top UAGA and at bottom C opposite edited A
B2: partially deoxy duplex (substrate c) (mixed)
RNA 1: GCUCGCGAUGCUAGAGGGCUCUGC
RNA 2: GCAGAGCCCCCCAGCAUCGCGAGC
modifications: 2'-deoxy at top UAGA

Experiments:
[1] = target: T1, hADAR2d (ADAR2 deaminase domain, hADAR2-D WT) (Homo sapiens); experiment: deamination rate, 300 nM enzyme; conditions: tags: Ni-NTA purified (His10, TEV site); label: internal 32P
T1 chain: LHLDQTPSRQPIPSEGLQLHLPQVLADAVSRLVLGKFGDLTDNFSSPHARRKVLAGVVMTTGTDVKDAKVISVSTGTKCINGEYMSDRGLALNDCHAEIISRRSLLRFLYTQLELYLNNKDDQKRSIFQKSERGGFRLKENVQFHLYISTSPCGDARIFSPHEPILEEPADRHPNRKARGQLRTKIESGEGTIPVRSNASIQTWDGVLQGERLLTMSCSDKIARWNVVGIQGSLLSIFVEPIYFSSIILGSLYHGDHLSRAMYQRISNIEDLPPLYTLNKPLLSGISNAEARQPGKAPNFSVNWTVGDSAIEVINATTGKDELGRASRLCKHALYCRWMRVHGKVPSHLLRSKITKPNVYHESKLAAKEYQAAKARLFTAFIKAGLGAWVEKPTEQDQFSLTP
Protocol: For the partially 2′-deoxy-modified substrates, the final reaction volume was 10 μL. The final enzyme concentration was 300 nM. The final RNA concentration was 10 nM. The final reaction solution contained 16 mM Tris-HCl, pH 7.4, 3.3% glycerol, 1.6 mM EDTA, 0.003% NP-40, 60 mM KCl, 7.1 mM NaCl, 0.5 mM DTT, 160 units/mL RNasin, and 1 μg/mL yeast tRNA. Reactions were quenched by adding 190 μL 95° C. nuclease-free water followed by incubation at 95° C. for 5 minutes. Deaminated products were purified by phenol-chloroform extraction and ethanol precipitation. The product-containing solution was lyophilized to dryness and suspended in 50 μL of 1×TE solution, followed by digestion with nuclease P1. The resulting 5′-mononucleotides were resolved by thin-layer chromatography (TLC, Macherey-Nagel) (22). The TLC was visualized by exposure to storage phosphor imaging plates (Molecular Dynamics) on a Typhoon phosphorimager (Molecular Dynamics) and quantified by volume integration using ImageQuant software (Molecular Dynamics). […] Statistical significance between groups was determined by t tests using QuickCalcs (GraphPad Software). hADAR2 wt deamination was carried out twice, deamination with other proteins was carried out in triplicate.

[2] = target: T1, hADAR2d (ADAR2 deaminase domain, …); experiment: rate stated as similar to substrate b; conditions: tags: Ni-NTA purified (His10, TEV site); label: internal 32P
Protocol: This reconstituted solution was heated to 65° C. for 5 minutes. After the solution was slowly cooled to room temperature, 1.5 μL of RNasin ([…]), 5 μL of 4 mM ATP, and 1 μL of T4 DNA ligase (400 U/μL) were added to the solution so that the final reaction volume was 20 μL . The reaction was incubated at 30° C. for 2 hours, then 2 μL of 40 μM trap DNA were added to the splint ligation reaction. The splint ligation products were purified as described above. Purified ³²P labeled top strand was hybridized with the corresponding bottom strand 24-nt oligonucleotide as described above. Deamination reactions were carried out as previously described (21) with the following modifications. For the partially 2′-deoxy-modified substrates, the final reaction volume was 10 μL. The final enzyme concentration was 300 nM. The final RNA concentration was 10 nM. The final reaction solution contained 16 mM Tris-HCl, pH 7.4, 3.3% glycerol, 1.6 mM EDTA, 0.003% NP-40, 60 mM KCl, 7.1 mM NaCl, 0.5 mM DTT, 160 units/mL RNasin, and 1 μg/mL yeast tRNA. Reactions were quenched by adding 190 μL 95° C. nuclease-free water followed by incubation at 95° C. for 5 minutes. […] The TLC was visualized by exposure to storage phosphor imaging plates (Molecular Dynamics) on a Typhoon phosphorimager (Molecular Dynamics) and quantified by volume integration using ImageQuant software (Molecular Dynamics). […]

| Binder | relative deamination rate [1] | binding signal [2] |
| --- | --- | --- |
| B1 | ~15 fold slower than N1 |  |
| B2 |  | ~15 fold slower than N1 |
